Bioassay records (PubChem BioAssay)
Sampled rows, rich in hits. Any-hit rate of the full collection: about 2.4%.
FEN1 inh = human FEN1 inhibition | AID 588795 | Potency, µM (doses to about 114 µM), for the others: top-dose activity change, negative = inhibition, hits mostly inhibitors | 0.35% of 390,000 active | P39748 | Recombinant FEN1 flap cleavage, fluorescence, 15 min; note: % is set by controls: 0 for no effect and ±100 for the full control effect; nearly all actives have a fitted effect of over 65% in size
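Compounds are tested as a concentration series against 10 nM FEN1; after a 15 min room-temperature preincubation, 50 nM substrate starts cleavage, with plate reads at 0 and 15 min. Normalized responses are fitted by a Hill equation.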
POLH inh = blocks human DNA polymerase eta activity | Q9Y253 | recombinant Pol eta, fluorescent DNA replication assay | Potency, µM (series often up to 114 µM), inactives show at the highest dose activity change, negative = inhibition, actives largely listed as inhibitors | 1.2% of 390,000 active; note: % is set by controls: 0 for no effect and ±100 for the full control effect
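Fluorescent replication assay: 50 nM final substrate added after a 15 min room-temperature compound preincubation with 10 nM enzyme. Signal taken at 0 min and again at 10 min.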
WRN inhibitor = inhibitors of human WRN helicase | 0.46% of 360,000 active | WRN helicase unwinding, fluorescent forked duplex, kinetic | Potency, µM (top dose mostly 114 µM), inactives show top-dose activity change, negative = inhibition, usual class: inhibitors; note: % is set by controls: 0 for no effect and ±100 for the full control effect; nearly all actives have a fitted effect of over 55% in size
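WRN at 20 nM final was preincubated with compound for 15 min at room temperature; reaction started with 100 nM forked duplex oligonucleotide carrying fluorophore and quencher plus 2 mM ATP (final). Unwinding followed kinetically by red fluorescence (ex 525/em 598 nm).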
Pol beta inh = inhibitors of human DNA polymerase beta; Potency, µM (titrated, usually from 114 µM), without a hit: top-dose activity change, negative = inhibition, usual class: inhibitors; Pol beta primer extension/strand displacement, fluorescence kinetic; 1.3% of 340,000 active; AID 485314; note: % is set by controls: 0 for no effect and ±100 for the full control effect
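Preincubation: enzyme (10 nM) with compound, 15 min, RT. Reaction: substrate added to 50 nM final. Reads: 0 and 10 min. Analysis: normalized, Hill fit.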
Pol iota inh = inhibitors of human DNA polymerase iota. Q9UNA4. Pol iota fluorescent replication assay, 10 min. Potency, µM (series often up to 115 µM), without a hit: at the top dose activity, negative = inhibition, actives largely listed as inhibitors. 1% of 390,000 active
Target sequence (Q9UNA4 whole entry, looked up): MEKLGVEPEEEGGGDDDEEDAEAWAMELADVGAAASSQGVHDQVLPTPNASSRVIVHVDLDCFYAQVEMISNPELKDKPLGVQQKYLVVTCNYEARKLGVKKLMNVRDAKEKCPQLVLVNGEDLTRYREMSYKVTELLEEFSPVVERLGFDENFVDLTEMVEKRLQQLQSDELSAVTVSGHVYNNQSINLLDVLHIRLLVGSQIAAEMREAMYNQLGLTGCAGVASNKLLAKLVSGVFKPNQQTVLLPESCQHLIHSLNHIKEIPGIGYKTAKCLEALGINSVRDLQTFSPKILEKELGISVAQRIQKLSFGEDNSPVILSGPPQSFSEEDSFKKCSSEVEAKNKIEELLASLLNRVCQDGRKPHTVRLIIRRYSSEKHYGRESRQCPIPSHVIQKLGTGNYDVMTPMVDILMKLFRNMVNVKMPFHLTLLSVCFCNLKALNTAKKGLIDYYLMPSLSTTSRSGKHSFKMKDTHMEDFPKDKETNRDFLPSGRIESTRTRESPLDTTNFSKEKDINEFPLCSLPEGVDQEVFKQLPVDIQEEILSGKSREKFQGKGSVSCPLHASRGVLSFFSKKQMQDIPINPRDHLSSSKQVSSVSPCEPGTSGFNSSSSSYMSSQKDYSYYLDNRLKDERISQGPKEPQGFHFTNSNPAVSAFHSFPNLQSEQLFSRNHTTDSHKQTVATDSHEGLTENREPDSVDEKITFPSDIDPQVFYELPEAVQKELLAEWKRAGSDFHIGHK
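Pol iota at 10 nM preincubated 15 min with compounds at room temperature; reaction started with fluorescent substrate, 50 nM final. Fluorescence read kinetically at 0 and 10 min; buffer-only wells as negative control.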
Pol kappa inh = DNA polymerase kappa (human) inhibition | Q9UBT6 | purified Pol kappa, fluorescent DNA synthesis assay, 10 min | Potency, µM (series often up to 107 µM), for the others: at the top dose activity, negative = inhibition, usual class: inhibitors | 0.53% of 400,000 active | AID 588579; note: % is set by controls: 0 for no effect and ±100 for the full control effect
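Kinetic fluorescence readout at 0 and 10 min followed reaction start with substrate at 50 nM final. Beforehand, enzyme (10 nM Pol kappa) stood 15 min with compound at room temperature; buffer-only wells were negative controls.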
Starred values were filed as active, the others as inactive; ? = inconclusive; nt = no result shown; [ ] = dose if it differs, or a comment. Calls come from the whole dose curve; as a rule, active = well fitted curve in the direction sought with a large enough effect; inconclusive = small, poorly fitted or top-dose-only effect, or another doubt; inactive = no such curve, though single readings can be large; an effect the other way counts as inactive or inconclusive. Potency is the fitted concentration of half-maximal effect.

SMILES	FEN1 inh	POLH inh	WRN inhibitor	Pol beta inh	Pol iota inh	Pol kappa inh
O=C(O)c1c(Cl)c(Cl)c(Cl)c(Cl)c1-c1c2cc(I)c(=O)c(I)c-2oc2c(I)c(O)c(I)cc12	nt	nt	nt	nt	nt	12µM*
Cc1ccc(SCc2cc(=O)n3ccsc3n2)c(C)c1	nt	nt	nt	28µM*	nt	nt
CC(C)CS(=O)(=O)C1=NSC2=NC(=O)/C(=C\c3ccc(OC(=O)c4ccco4)cc3)C(=N)N21	-15%	56µM*	-16%[11.6 µM]	-3%	-6%	-7%
COc1cccc(C2c3c(-c4ccccc4O)n[nH]c3C(=O)N2CCc2ccc(OC)c(OC)c2)c1 (configuration not stated)	-16%	-19%	nt	5%	-8%	-4%
N#CC1=C(N)n2c(s/c(=C\c3cccs3)c2=O)=C(C#N)C1c1cccs1 (configuration not stated)	?	45µM*	-11%[11.6 µM]	?	?	?
COc1ccc(-c2ccc(C(c3c(C)[nH][nH]c3=O)c3c(C)[nH][nH]c3=O)o2)c([N+](=O)[O-])c1	-20%	-17%	-29%	?	11µM*	-17%
COc1cccc(NC(=O)Cn2cc(C(=O)c3ccc(F)cc3)c(=O)c3cc(OC)ccc32)c1	4%	-4%	nt	40%	25%	6%
Cc1ccccc1NC(=O)Cc1nc(COC(=O)c2ccc(S(C)(=O)=O)c([N+](=O)[O-])c2)cs1	8%	22µM*	-27%	nt	?	-10%
O=C(NCCCN1CCCCCC1)c1cc2c(=O)oc3ccccc3c2s1	71µM*	-6%	-12%	-11%	50µM*	-40%
Cc1nn(-c2ccc(Cl)cc2)c(=O)c2ccccc12	-8%	-12%	-2%	0%	-3%	-8%
C[n+]1ccc(/C=C/c2cc[n+](C)c3ccccc23)c2ccccc21	10µM*	nt	nt	nt	?	?
CCN1/C(=C2\SC(=S)N(Cc3ccccc3)C2=O)Sc2ccccc21	-4%	-16%	-20%	11%	?	-2%
CCCCn1c(=O)c2c(O)cc(=O)oc2c2ccccc21	-19%	?	-8%	?	8%	-5%
CCN(CC)C(=O)CC(c1cc(OC)c(OC)c(OC)c1)c1c(OC)cc(OC)c2ccc(=O)oc12 (configuration not stated)	-11%	-2%	-6%	5%	-24%	-10%
CN(C)S(=O)(=O)N(CC(=O)Nc1ccc(F)c(F)c1)c1ccccc1	6%	?	-11%	?	-27%[58.9 µM]	-20%
O=C(CCNS(=O)(=O)c1ccc(OC(F)(F)F)cc1)Nc1cccc(S(=O)(=O)N2CCCC2)c1	7%	-27%	-6%	nt	-4%	4%
CCN(c1ccc(N=Cc2c(O)n(Cc3ccc(OC)cc3)c(=O)c3ccccc23)cc1)C(C)C	-27%	-6%	40µM*	1%	77%	-8%
CC(=O)c1ccccc1NS(=O)(=O)c1cccc2nsnc12	-10%	50µM*	-4%[11.6 µM]	25µM*	45µM*	79µM*
O=C[C@@H]1CCCN1C(=O)[C@@H]1CCCN1C(=O)OCc1ccccc1	nt	nt	nt	nt	nt	7%[19.4 µM]
CC(=C\c1ccccc1)/C=C1/SC(=S)N(CCCC(=O)O)C1=O	?	25µM*	50µM*	-15%	25µM*	-26%
CC(C)CC(N)c1csc(Nc2ncccn2)n1 (configuration not stated)	nt	nt	7%	nt	nt	nt
CC(C)c1cnc2c(c1SCC(=O)Nc1ccccc1C(F)(F)F)c(=O)n(C)c(=O)n2C	-18%	13%	nt	29%	6%	-5%[60.1 µM]
Oc1cccc(CN2CCOCC2)c1O	?	2%	?	nt	20µM*	28µM*
CCc1cc(-c2n[nH]c(C)c2-c2ccccc2Cl)c(O)cc1OC	-14%	-16%	-18%	5%	89µM*	0%
CCOc1ccc(NC(=O)CN2CCCN(Cc3cc(C)ccc3C)S2(=O)=O)cc1	?	-11%	nt	-19%	89µM*	?
SMILES	FEN1 inh	POLH inh	WRN inhibitor	Pol beta inh	Pol iota inh	Pol kappa inh
Cc1cc(C(=O)CSc2nnc(-c3ccccc3)n2-c2ccccc2)c(C)n1-c1ncn[nH]1	-33%	20µM*	?	40µM*	?	?
Nc1c(N=Nc2ccc(-c3ccc(N=Nc4cc(S(=O)(=O)O)c5ccccc5c4N)cc3)cc2)cc(S(=O)(=O)O)c2ccccc12	nt	nt	nt	nt	nt	1.1µM*
Cc1nc(-n2nc(C)c(Cc3ccc4c(c3)OCO4)c2C)sc1C(=O)Nc1cccc(Cl)c1	10%	11%	nt	-5%	-18%	3%
CCCC(=O)OCCNc1cc(Sc2nc3ccccc3[nH]2)c2nonc2c1[N+](=O)[O-]	?	?	40µM*	6%	?	-13%
COCCOC(=O)N1CCN(/[N+]([O-])=N/Oc2ccc([N+](=O)[O-])cc2[N+](=O)[O-])CC1	-1%	nt	nt	nt	-9%	7%
COc1ccc(-n2ccnc(NCc3cccs3)c2=O)cc1OC	0%	-18%	nt	4%	19%	3%
